The source of these data is PubChem BioAssay (NCATS).

The structures appear in SMILES notation. Values joined by “and” are separate entries in the source; they are usually repeats but may differ in a detail not shown here. Identical values can stand only once. Records with an inconclusive call do not appear. Some compounds were tested as several samples or in several runs, with calls that do not always agree. Active and inactive are the calls of the source. Unless noted, calls come from the whole dose curve; as a rule, active = well fitted curve in the direction sought with a large enough effect; inconclusive = small, poorly fitted or top-dose-only effect, or another doubt; inactive = no such curve, though single readings can be large; an effect the other way counts as inactive or inconclusive.

Assay [1] is described as follows: qHTS to identify inhibitors of the type 1 interferon - major histocompatibility complex class I in skeletal muscle: primary screen against the NCATS Mechanism Interrogation Plate v5.0 (MIPE) Libary (AID 1347411). Note: nearly all actives have a fitted effect of over 65% in size. The method in brief: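 Immortalized human C25cl48 myoblasts with HiBit knocked into endogenous HLA-B*08:01 were stimulated with 4.0 ng/ml IFN-beta and exposed to compounds (11-point 1:3 titration, top 46 uM final) for 24 hrs at 37 C; HiBiT lytic luminescence measured.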
In general terms: qHTS replaces the single test concentration by a dilution series.

Assay [2] has as its target Protein phosphatase 1D (Homo sapiens) (UniProt O15297). Kind of assay: Rhodamine-PBP qHTS Assay for Modulators of WT P53-Induced Phosphatase 1 (WIP1) (AID 1347425). The method in brief:
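Steps: enzyme with Rh-PBP sensor and compounds, room-temperature incubation of 1 hr, baseline read, addition of VEPPL-pS-QETFS (10 uM final), kinetic fluorescence reads at 525/598 nm. Activity equals final minus baseline signal.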

Assay [3] is described as follows: Validation qHTS assay for inhibitors of Activation Induced Cytidine Deaminase (AID): UDG Counterscreen signal (AID 1347427). Summed up:
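Counterscreen read of UDG activity (2 U/mL, 4/3x) in the FRET deamination format with AID (1 uM, 4/3x), DJC20/DJC23 substrates (250 nM, 4x), 4 h at room temperature. NaOH stop, fluorescence at 560 ex/665 em.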

Assay [4] concerns the target Single-stranded DNA cytosine deaminase (Homo sapiens) (UniProt Q9GZX7). Kind of assay: Validation qHTS assay for inhibitors of Activation Induced Cytidine Deaminase (AID): AID signal (AID 1347429). Summed up:
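AID and UDG were combined and compounds added at final up to 114 uM, then DJC20/DJC23 FRET substrate was added for 4 hr at room temperature. NaOH was then added for 30 min before fluorescence was read at 540/590 nm.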

Assay [5] in a line: Primary qHTS for inhibitors of La Crosse Virus (LACV) - induced cell death in SH-SY5Y cells (AID 1508616). Note: potency is the fitted concentration of half-maximal effect. The method in brief:
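Luminescent ATP readout (ATPLite 1step, 5 min room temperature) measured rescue from LACV-induced death after 6 days of infection at 0.01 MOI; normalized to infected DMSO wells and uninfected DMSO wells.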

Assay [6] deals with Calcium and integrin-binding protein 1 (Homo sapiens) (UniProt Q99828). The assay can be described thus: Validation qHTS for Identification of Calcium Integrin Binding protein 1 (CIB1) Competitor (AID 1508618). The method in brief: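 In this qHTS validation, the LOPAC set (up to 114 uM) was tested for blocking CIB1 binding to a fluorescein-tagged alphaIIb peptide, with FP detection at 480/540 nm.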
Chain of Calcium and integrin-binding protein 1 (Homo sapiens) (Q99828 whole entry, looked up): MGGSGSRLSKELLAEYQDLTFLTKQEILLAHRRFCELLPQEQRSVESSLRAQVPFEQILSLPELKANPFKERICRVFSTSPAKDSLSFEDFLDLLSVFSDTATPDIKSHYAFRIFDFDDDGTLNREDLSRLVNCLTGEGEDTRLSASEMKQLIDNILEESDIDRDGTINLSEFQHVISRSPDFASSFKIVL

Assay [7] is described as follows: Primary qHTS for small molecule stabilizers of the endoplasmic reticulum resident proteome: Secreted ER Calcium Modulated Protein (SERCaMP) assay (AID 1508630). Note: potency is the fitted concentration of half-maximal effect. The method in brief: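 GLuc-SERCaMP-expressing SH-SY5Y cells, pretreated 16 h with compound, are challenged with thapsigargin to empty ER calcium stores; after 4 h, coelenterazine is added directly to the medium and luminescence is imaged.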

Assay [8] can be described thus: A High-Content qHTS Against Drug Library for the Identification of Small Molecules that Inhibit DYT1 Early Onset Primary Dystonia-Associated Cell Pathology (AID 1645839; calls by dose curve; note: series mostly up to about 46 µM). Summed up: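 Flp-In T-REx 293 cells with tetracycline-inducible EGFP-delE hTOR1A (WT EGFP-hTOR1A as reference), 800 cells/well; compound added with tetracycline, 48 h at 37 C. Fixed, permeabilized cells imaged; %pathology (punctate TorsinA) primary, cell count counterscreen.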

Assay [9] has as its target Cytochrome P450 2D6 (Homo sapiens) (UniProt P10635). Kind of assay: Cytochrome P450 family 2 subfamily D member 6 (CYP2D6) small molecule antagonists: luciferase biochemical (cell-free) qHTS assay (AID 1645840; active = well fitted curve in the direction sought with a large enough effect in the repeat runs; an effect the other way counts as inactive or inconclusive; note: nearly all actives have a fitted effect of over 55% in size; note: potency is the fitted concentration of half-maximal effect). Summed up: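 P450-Glo luminescent screen: recombinant CYP2D6 enzyme–proluciferin substrate mix preincubated with compound 10 min at room temperature, then NADPH regeneration added for 1 h at room temperature. Detection reagent added for 20 min; luciferin light read as relative luminescence units.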

For assay [10], the target named is Cytochrome P450 2C9 (Homo sapiens) (UniProt P11712). Kind of assay: Cytochrome P450 family 2 subfamily C member 9 (CYP2C9) small molecule antagonists: luciferase biochemical (cell-free) qHTS assay (AID 1645842; active = well fitted curve in the direction sought with a large enough effect in the repeat runs; an effect the other way counts as inactive or inconclusive; note: nearly all actives have a fitted effect of over 55% in size; note: potency is the fitted concentration of half-maximal effect). The method in brief:
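Luminescence, after 20 min with luciferin detection reagent, reflected CYP2C9 turnover during a 1 h NADPH-driven reaction at 37C. Enzyme-substrate mix contained 0.4% bovine serum albumin and was preincubated with compound 10 min at room temperature.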

A further assay deals with Papain (Carica papaya) (UniProt P00784). Kind of assay: Primary qHTS assay for inhibitors of the protease papain (AID 1645873).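 Note: papain turnover of Z-FR-AMC read as the AMC fluorescence gain over 10 min; series mostly up to about 50 µM.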
Chain of Papain (Carica papaya) (P00784 whole entry, looked up, the tested form may be a part): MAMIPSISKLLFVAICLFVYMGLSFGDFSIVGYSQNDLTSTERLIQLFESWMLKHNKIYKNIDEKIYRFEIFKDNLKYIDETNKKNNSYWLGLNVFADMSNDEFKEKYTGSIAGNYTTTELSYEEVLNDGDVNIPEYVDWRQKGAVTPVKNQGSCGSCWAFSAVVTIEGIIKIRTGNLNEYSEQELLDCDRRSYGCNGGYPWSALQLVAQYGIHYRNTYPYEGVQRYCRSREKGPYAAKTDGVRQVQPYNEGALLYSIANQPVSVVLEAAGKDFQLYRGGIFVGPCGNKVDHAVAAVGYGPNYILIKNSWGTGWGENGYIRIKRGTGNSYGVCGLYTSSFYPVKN
The nature of assay [11]: Primary qHTS for inhibitors of nuclear receptor binding SET domain protein 2 (NSD2) in an isogenic RCH-ACV NSD2 p.E1099K mutant (9B) (AID 1645876). Note: nearly all actives have a fitted effect of over 70% in size. Note: potency is the fitted concentration of half-maximal effect.
Assay [12] deals with Calcium and integrin-binding protein 1 (Homo sapiens) (UniProt Q99828). The assay can be described thus: Primary qHTS for Identification of Calcium Integrin Binding Protein 1 (CIB1) Competitor (AID 1508620). Note: top concentration of the series differs between compounds. The method in brief: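 Fluorescence polarization competition: GST-tagged CIB1 (1 uM final) preincubated with compound 15 min at room temperature, then FITC-labelled alphaIIb peptide (100 nM final) added. After 15 min at room temperature, polarization read at Ex 480/Em 540.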

The target in assay [13] is N-terminal Xaa-Pro-Lys N-methyltransferase 1 (Homo sapiens) (UniProt Q9BV86). Kind of assay: Confirmatory qHTS for Inhibitors of N-terminal methyltransferase 1 (NTMT1): MTaseGlo Assay (AID 1645874).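 Note: luminescence from SAH made as NTMT1 methylates SPKRIA peptide using SAM; series mostly up to about 100 µM; nearly all actives have a fitted effect of over 65% in size.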 The method in brief:
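Compounds are incubated with 125 nM NTMT1 and 100 uM SAM for 15 min before the SPKRIA peptide (1 uM) starts a 30 min room-temperature methylation. SAH is measured by coupled luciferase luminescence and curves fitted to a Hill equation.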

The nature of assay [14]: Counterscreen qHTS for small molecule stabilizers of the endoplasmic reticulum resident proteome: GLuc-NoTag assay (AID 1508627).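 Note: SH-SY5Y cells given compound then 100 nM thapsigargin to empty ER calcium; series mostly up to about 76 µM.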 The method in brief: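 SH-SY5Y cells stably expressing constitutively secreted GLuc without SERCaMP tag, exposed to compound for 19 hr, then to 100 nM thapsigargin for 4 hr at 37C. Medium luciferase was read by coelenterazine luminescence without lysis.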
In general terms: The purpose of a counterscreen is to sort out artefacts and off-target activity.

Assay [15] can be described thus: Confirmatory qHTS for small molecule stabilizers of the endoplasmic reticulum resident proteome: Secreted ER Calcium Modulated Protein (SERCaMP) assay (AID 1508628).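 Note: SH-SY5Y cells given compound 16 h then thapsigargin 100 nM for 4 h; series mostly up to about 76 µM; nearly all actives have a fitted effect of over 40% in size.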 Summed up:
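We seeded SH-SY5Y-GLuc-SERCaMP cells, added compounds (three concentrations in the primary run, eleven up to 76.6 uM in confirmation), incubated 16 h, depleted ER calcium with thapsigargin, and read luciferase 4 h later.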

Chain of Cytochrome P450 2D6 (Homo sapiens) (P10635 whole entry, looked up): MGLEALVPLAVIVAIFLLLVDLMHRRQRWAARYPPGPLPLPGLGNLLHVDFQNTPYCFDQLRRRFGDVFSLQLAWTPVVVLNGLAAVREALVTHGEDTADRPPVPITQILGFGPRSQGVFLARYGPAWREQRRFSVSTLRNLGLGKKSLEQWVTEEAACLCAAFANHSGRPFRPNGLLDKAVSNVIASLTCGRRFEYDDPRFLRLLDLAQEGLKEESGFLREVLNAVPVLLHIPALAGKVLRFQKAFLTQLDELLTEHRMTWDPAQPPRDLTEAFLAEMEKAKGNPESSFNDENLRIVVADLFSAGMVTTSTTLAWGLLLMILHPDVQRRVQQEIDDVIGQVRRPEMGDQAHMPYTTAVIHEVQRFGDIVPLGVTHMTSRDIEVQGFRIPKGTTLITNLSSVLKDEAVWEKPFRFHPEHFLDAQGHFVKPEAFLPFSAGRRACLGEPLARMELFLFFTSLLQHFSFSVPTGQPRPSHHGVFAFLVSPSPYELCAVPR
Chain of Single-stranded DNA cytosine deaminase (Homo sapiens) (Q9GZX7 whole entry, looked up): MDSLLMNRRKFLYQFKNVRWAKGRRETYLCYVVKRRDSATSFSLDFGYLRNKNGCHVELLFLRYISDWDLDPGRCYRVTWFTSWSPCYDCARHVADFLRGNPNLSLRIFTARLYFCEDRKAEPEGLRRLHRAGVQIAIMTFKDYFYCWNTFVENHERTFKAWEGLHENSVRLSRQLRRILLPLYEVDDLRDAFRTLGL
Chain of Cytochrome P450 2C9 (Homo sapiens) (P11712 whole entry, looked up): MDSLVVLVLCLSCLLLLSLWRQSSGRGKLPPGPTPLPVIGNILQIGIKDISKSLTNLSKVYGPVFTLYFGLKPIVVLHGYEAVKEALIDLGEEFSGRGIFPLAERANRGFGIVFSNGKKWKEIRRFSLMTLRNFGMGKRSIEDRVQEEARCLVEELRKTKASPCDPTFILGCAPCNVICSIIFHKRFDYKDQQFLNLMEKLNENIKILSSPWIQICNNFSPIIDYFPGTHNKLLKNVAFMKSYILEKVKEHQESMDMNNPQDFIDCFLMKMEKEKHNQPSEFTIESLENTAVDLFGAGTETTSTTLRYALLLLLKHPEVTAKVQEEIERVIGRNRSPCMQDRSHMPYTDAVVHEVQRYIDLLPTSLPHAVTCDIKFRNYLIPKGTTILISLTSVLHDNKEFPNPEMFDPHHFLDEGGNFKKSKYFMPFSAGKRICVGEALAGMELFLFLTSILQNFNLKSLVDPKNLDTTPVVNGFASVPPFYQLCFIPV
Chain of Protein phosphatase 1D (Homo sapiens) (O15297 whole entry, looked up): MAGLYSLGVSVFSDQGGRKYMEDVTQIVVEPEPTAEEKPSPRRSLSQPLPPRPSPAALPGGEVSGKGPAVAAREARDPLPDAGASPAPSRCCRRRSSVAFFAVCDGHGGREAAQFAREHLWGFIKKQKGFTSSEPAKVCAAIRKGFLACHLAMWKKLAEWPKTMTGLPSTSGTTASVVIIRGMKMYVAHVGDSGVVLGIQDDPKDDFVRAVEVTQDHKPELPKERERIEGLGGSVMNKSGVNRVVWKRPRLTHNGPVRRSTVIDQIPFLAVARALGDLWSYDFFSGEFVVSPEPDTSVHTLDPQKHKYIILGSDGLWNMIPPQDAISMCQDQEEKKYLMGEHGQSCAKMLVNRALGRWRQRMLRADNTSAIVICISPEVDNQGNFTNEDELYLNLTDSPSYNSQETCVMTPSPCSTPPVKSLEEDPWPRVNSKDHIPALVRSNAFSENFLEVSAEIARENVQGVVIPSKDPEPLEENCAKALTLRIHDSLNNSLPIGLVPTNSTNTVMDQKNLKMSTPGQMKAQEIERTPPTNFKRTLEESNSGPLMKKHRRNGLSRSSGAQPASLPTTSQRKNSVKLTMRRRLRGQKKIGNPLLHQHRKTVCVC
Chain of N-terminal Xaa-Pro-Lys N-methyltransferase 1 (Homo sapiens) (Q9BV86 whole entry, looked up): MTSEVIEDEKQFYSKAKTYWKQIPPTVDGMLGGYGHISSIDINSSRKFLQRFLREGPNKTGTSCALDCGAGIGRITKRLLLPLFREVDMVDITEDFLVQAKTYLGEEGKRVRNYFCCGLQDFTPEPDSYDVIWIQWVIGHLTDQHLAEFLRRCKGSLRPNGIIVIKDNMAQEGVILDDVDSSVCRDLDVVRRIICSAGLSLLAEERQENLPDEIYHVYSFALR

`CC1(C)NC(=O)N(c2ccc([N+](=O)[O-])c(C(F)(F)F)c2)C1=O`: the Potency entry in [1], in assay [3], in [5], in [7], in assay [8] and in assay [9] was “inactive” throughout. Further, the Potency entry (with Papain (Carica papaya); in assay [11]) was “inactive” in each case. The compound was called inactive in assay [2], in assay [4] and in [6]. Further, in [10], the Potency was 7.76 µM (active) and 6.01 µM (active).
As to `Nc1ncn([C@H]2C[C@H](O)[C@@H](CO)O2)c(=O)n1`, the Potency result in assay [1], in assay [7], in assay [8], in [9] and in [10] was “inactive” each time. Further, the outcome in assay [2] was inactive. In assay [11], the Potency was 266 nM (active) and 742 nM (active).
`CC(C)[C@H](N)C(=O)OCCOCn1cnc2c(=O)[nH]c(N)nc21`: the Potency entry in assay [1], in assay [5], in assay [7], in [8], in [9] and in assay [10] was “inactive” in each case. The Potency result in [11] is “inactive”. In [2], the outcome was inactive.
For `N[C@@H](Cc1cc(I)c(Oc2cc(I)c(O)c(I)c2)c(I)c1)C(=O)O`, the Potency entry in assay [1], in [5], in [12], in assay [8], in assay [9] and in [11] was “inactive” in each case. Besides, the outcome in assay [2] was inactive. Besides, in assay [7], the Potency result was “inactive and 749 nM (active)”.
Regarding `Oc1ccc(OCc2ccccc2)cc1`, the Potency entry in assay [1], in [5], in assay [12], in assay [7] and in assay [8] was “inactive” throughout. Moreover, the call in assay [2] was inactive. Further, the Potency is 15.5 µM (active) in assay [9]; “inactive and 2.63 µM (active)” in assay [11].
With `S=c1nc[nH]c2nc[nH]c12`, the Potency result in [1], in assay [5], in [7], in assay [8], in assay [9] and in assay [13] was “inactive” throughout. The compound was classed as inactive in [2]. The Potency in [10] was 19.5 µM (active); in assay [11], 944 nM (active) and 2.63 µM (active).
For `Nc1ccn([C@@H]2O[C@H](CO)[C@@H](O)C2O)c(=O)n1` (stereo not given in full), the Potency entry in assay [1], in assay [3], in assay [7] and in assay [9] was “inactive” each time. Also, the compound was classed as inactive in assay [4]. The results for the Potency in assay [5] and in assay [11] were 0.316 µM (active) and 16.6 nM (active), respectively.
On to `CCCCC(CC)COC(=O)C(C#N)=C(c1ccccc1)c1ccccc1` (stereo not given), for which the Potency result in assay [1], in assay [5], in assay [12], in [7] and in assay [8] was “inactive” in each case. The compound was called inactive in assay [2]. Also, the Potency in assay [9] is 1.23 µM (active) and 3.38 µM (active); in [10] it was 1.1 µM (active) and 3.01 µM (active); in [11] it was 21.1 µM (active) and inactive.
As to `O=C(O)c1cccc(-c2noc(-c3ccccc3F)n2)c1`, the Potency result in assay [1], in assay [5], in assay [12], in assay [14], in [15] and in [8] was “inactive” each time. Besides, the Potency entry in assay [13] and in assay [11] was “inactive” in each case. The compound was classed as inactive in [2]. In addition, the Potency in [9] and in assay [10] was 1.55 µM (active) in each case.
For `C[C@@H](N)C1CCC(C(=O)Nc2ccncc2)CC1` (stereo not given in full), the Potency entry (in assay [1]; in assay [3]; in assay [5]; in assay [12]; in assay [7]; in the assay with Papain (Carica papaya)) was “inactive” each time. Also, in assay [11], the Potency result is “inactive”. The compound was classed as inactive in [4] and in [6].
Consider `CC(=O)O[C@H]1C(=O)[C@@]2(C)C([C@H](OC(=O)c3ccccc3)[C@]3(O)C[C@H](OC(=O)[C@H](O)[C@@H](NC(=O)c4ccccc4)c4ccccc4)C(C)=C1C3(C)C)[C@]1(OC(C)=O)CO[C@@H]1C[C@@H]2O` (stereo not given in full), for which the Potency entry in assay [1], in assay [3], in [5], in assay [12] and in assay [7] was “inactive” in each case. Besides, in assay [4], the outcome was inactive. In addition, the Potency in assay [11] was 4.5 nM (active) and 5.9 nM (active).
